# In PubChem BioAssay (Tox21):
# Records with an inconclusive call do not appear. Calls of active or inactive are those of the source. Calls come from the whole dose curve; as a rule, active = well fitted cell-killing curve with a large enough effect in the repeat runs; inconclusive = weak or mixed curves, or effect the other way; inactive = no such curve, though single readings can be large or run the other way.
# Assay: qHTS assay for small molecule activators of the heat shock response signaling pathway - cell viability counter screen (AID 743209); note: nearly all actives have a fitted effect of over 50% in size
# Conditions: HSE-bla HeLa viability, CellTiter-Glo luminescence, 5 h; series mostly up to 62.6 µM; activity change, negative = cytotoxicity: at the top concentration
# How it was run: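 Same-well multiplex: after 2.5 h room-temperature incubation with LiveBLAzer B/G substrate and fluorescence reading, CellTiter-Glo reagent was added to HSE-bla HeLa cells that had received compound for 5 h at 37 C; luminescence read after 30 min.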
# % is set by controls: 0 for no effect and ±100 for the full control effect.
row,SMILES,"activity change, negative = cytotoxicity"
1,c1ccc(SSc2ccccc2)cc1,-6.13% [at 81.1 µM] (inactive)
2,Cl[Si](Cl)(c1ccccc1)c1ccccc1,-0.169% [at 81.1 µM] (inactive)
3,Cc1cc(C(C)(C)C)cc(C)c1CC1=NCCN1,-16.2% (inactive)
4,CC(C)OC(=O)C(O)(CC(=O)O)CC(=O)O,14.6% (inactive)
5,C[C@@H](O)[C@H](N)C(=O)O,0.705% [at 29.1 µM] (inactive)
6,OC/C=C/CO,-1.84% (inactive)
7,C1CCC(SSC2CCCCC2)CC1,1.36% (inactive)
8,C=Cc1ccccc1C=C,12.5% [at 232 µM] (inactive)
9,CCOC(=O)Cn1cccc1-c1nc(-c2ccc(OC)cc2)c(-c2ccc(OC)cc2)s1,8.26% (inactive)
10,CN(C)Cc1ccccc1O,-1.13% (inactive)
11,O=[N+]([O-])c1ccc(O)cc1C(F)(F)F,-10.9% (inactive)
12,O=C(O)[C@H](O)[C@@H](O)[C@H](O[C@@H]1O[C@H](CO)[C@H](O)[C@H](O)[C@H]1O)[C@H](O)CO,-1.1% (inactive)
13,CC(C)(c1cc(Br)c(OCC(Br)CBr)c(Br)c1)c1cc(Br)c(OCC(Br)CBr)c(Br)c1 (stereo not drawn),-6.58% (inactive)
14,O=C(O)c1cccc(C(F)(F)F)c1,9.43% (inactive)
15,CCCCCCOC(=O)C(C)CC (stereo not drawn),-4.3% (inactive)
16,Clc1ccnc(Cl)n1,5.56% [at 81.1 µM] (inactive)
17,CN1CCCCC1CCN1c2ccccc2Sc2ccc(S(C)=O)cc21 (stereo not drawn),6.07% (inactive)
18,Cc1cc(C(C)(C)C)c(O)c(C)c1Cn1c(=O)n(Cc2c(C)cc(C(C)(C)C)c(O)c2C)c(=O)n(Cc2c(C)cc(C(C)(C)C)c(O)c2C)c1=O,-4.04% (inactive)
19,Cc1ccc(-c2ccccc2)cc1,-0.122% (inactive)
20,C=C(C)C(=O)OCCCCCCCCCC,12.6% [at 81.1 µM] (inactive)
21,COC(=O)c1ccccc1OC,-8.45% (inactive)
22,C=C(C)c1cccc(C(=C)C)c1,11.4% (inactive)
23,O=C1CCc2cc(OCCCCc3nnnn3C3CCCCC3)ccc2N1,-4.05% (inactive)
